The whole screen tested about 110,000 compounds, of which about 20 (0.02%) were called active. Roughly 2% stayed inconclusive and do not appear here. Calls come from the whole dose curve; as a rule, active = well fitted activation curve with a large enough effect; inconclusive = small, poorly fitted or top-dose-only effect; inactive = no such curve, though single readings can be large or run the other way. The list comes from a sample in which actives are over-represented; it also holds similar structures and randomly drawn compounds.
Test: qHTS Assay for Compounds that Induce Erasure of Genomic Imprints;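 note: 0% = negative control wells on the plate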
Settings: mouse ES Peg3-LacZ reporter, beta-gal luminescence, 40 h; series mostly up to 10.9 µM; activity change, positive = activation: at the top concentration
Text: qHTS Assay for Compounds that Induce Erasure of Genomic Imprints NIH Chemical Genomics Center [NCGC] NIH Molecular Libraries Screening Centers Network [MLSCN] Assay Submitter (PI): JEFFRIES, SEAN, NCGC, University of Cambridge NCGC Peg3 Imprinting Assay Overview Genomic imprinting is the epigenetic process whereby genes are expressed in a parent of origin fashion. […] Unlike some forms of epigenetic silencing that can be overcome by overexpression of transcription factors, genomic imprinting stably represses the expression of one allele despite potentially high levels of expression from the other allele. […] During mouse embryonic day 11.5 imprints are erased in PGCs so that sex specific imprints can be reestablished during gametogenesis. Embryonic germ (EG) cells can be derived from developing PGCs at embryonic day 11.5 and these cells often lack genomic imprints. […] Embryonic stem (ES) cells are a cell type similar to EG cells in phenotype and transcriptional profile, yet ES cells maintain genomic imprints. This similarity between ES and EG cells prompted us to use ES cells to look for factors which could induce imprint erasure. To investigate the stability of genomic imprinting, ES cells were derived from mice with an insertion of a LacZ-Neomycin reporter construct in the Peg3 locus. Peg3 is an imprinted locus where gene expression is restricted to the paternal allele. […] Using LacZ expression we are able to monitor the state of the Peg3 imprint. In order to dissect the mechanisms involved in imprint erasure using a forward chemical genetics approach we developed a cell based phenotype assay using an endogenous silence imprinted locus. This assay utilizes maternally inherited Peg3LacZ-Neo ES cells by monitoring the LacZ expression from the normally silent Peg3 allele. To facilitate screening, high-density feeder-free ES cell culture has been optimized so that ES cells can be grown in 1536 for over four days without feeding or washes. The assay uses a luminescence based read out for LacZ activity and is a homogenous assay optimal for HTS.
NCGC Peg3 Imprinting Assay Protocol Summary ES cell lines were derived from blastocysts taken from Peg3LacZ-Neo x129 matings. Lines were sexed and genotyped for the Peg3LacZ-Neo allele. Female cells carrying the reporter allele were used in this study. Cells were derived on a layer of mouse embryonic fibroblasts and passaged multiple times before switching to feeder free culture. Cells were maintained feeder free on gelatin coated dishes in DMEM/F12 media supplemented with 15% FBS, 2mM L-glutamine, 100 units/ml penicillin, 100ug/ml streptomycin, 0.1mM MEM nonessential amino acids, 1mM sodium pyruvate, 0.1% sodium bicarbonate, 0.1mM 2-Mercaptoethanol, and 400 units/ml leukemia inhibitory factor (LIF) at 37C with 5% CO2. The assay was performed in 1536-well format. A single luminescence read was taken at the end of the assay and the data was normalized by plate to internal negative controls. Maximum efficacy and AC50 values were calculated from dose-response data using the standard Hill equation. 1536 well plates were filled with 0.5ul of 0.1% gelatin per well, spun down and incubated for at least 30 min at 37C. The ES cells were then trypsini Peg3 1536-well assay protocol: (1)Plate 0.5ul/well 0.1% gelatin in white tissue culture treated 1536-well plates, spin and incubate at 37C for at least 30 min. (2)Add 5ul/well (300 cells) of ES cell suspension from freshly trypsinized cells and incubate at 37C, 5% CO2 for 40 hours. (3)Add 5ul/well of freshly prepared BetaGlo solution and incubate at room temperature for 5 minutes. (4)Read luminescence on the ViewLux plate reader. Keywords Genomic Imprinting, Germ Cells, Embryonic Stem Cell, DNA Methylation, Peg3, qHTS, NIH roadmap, NCGC

Structure (SMILES) | activity change, positive = activation
CCc1ccccc1NC(=O)Cn1c(=O)n(CC2CCC(C(=O)NCCc3ccccc3)CC2)c(=O)c2ccccc21 (stereo not drawn) | -9.17% (inactive)
Cc1ccc(OCCSc2nc(C)c(Cc3ccccc3)c(=O)[nH]2)cc1 | -7.4% (inactive)
Cc1ccc(CCNC(=O)c2nnc(Cc3cccc(F)c3)o2)cc1 | -10% (inactive)
COc1ccc(NC(=O)CSc2nnc(-c3nnn(-c4ccc(F)cc4)c3C)o2)cc1 | -10.1% (inactive)
COc1ccc(Cl)cc1NC(=O)CSc1nc(-c2cccs2)cc(C(F)(F)F)n1 | -13% (inactive)
COc1cccc(-c2nc(S(=O)(=O)c3ccc(C)cc3)c(NCc3ccccc3)o2)c1 | 4.59% (inactive)
Cc1c(Cl)cccc1NC(=O)CCS(=O)(=O)c1ccc2c(c1)oc(=O)n2C | -2.77% (inactive)
COCCCNC(=O)c1ccc(NC(=O)c2nsc3ccccc23)cc1 | 2.98% (inactive)
COc1ccccc1NC(=O)c1oc2ccccc2c1NC(=O)COc1ccccc1OC | -14.1% (inactive)
CCOc1ccccc1NC(=O)CCn1cnnn1 | -3.05% (inactive)
Cc1nc2ccn(Cc3cccnc3)c(=O)c2cc1C(=O)N1CCN(c2ccccc2F)CC1 | -12.9% (inactive)
COc1ccccc1NC(=O)c1cc(C2CC2)nc2c1c(C)nn2-c1ccc(C)cc1 | -7.45% (inactive)
CCc1nonc1NC(=O)c1oc2ccc(Cl)cc2c1C | -14.9% (inactive)
CC1CN(C(=O)N2CCC(C(=O)NCc3cccs3)CC2)c2ccccc2O1 (stereo not drawn) | -8.54% (inactive)
CCc1cc2c(cc3c(=O)n(CC(=O)N4CCN(c5cc(Cl)ccc5C)CC4)nc(CC)n32)s1 | 3.78% (inactive)
CCc1nn(CC(=O)Nc2cccc(C)c2C)c(=O)c2cc3sccc3n12 | 6.85% (inactive)
CCOC(=O)N1CCC(NC(=O)c2cnn(-c3cccc(C)c3)c2C2CCN(C(=O)OC(C)(C)C)CC2)CC1 | -7.69% (inactive)
O=C(NCCc1ccc(Cl)cc1)c1ccc2c(c1)N(Cc1ccc(F)cc1)C(=O)CS2 | -20.3% (inactive)
CCCNc1ncnc2c1c(-c1ccccc1)cn2-c1ccc(OCC)cc1 | -20.1% (inactive)
COC(=O)CN1C(=O)CSc2ccc(S(=O)(=O)Nc3cc(C)ccc3C)cc21 | 2.15% (inactive)
COc1ccc(CNC(=O)c2cc3c(=O)[nH]c4ccccc4c3s2)cc1 | 14.7% (inactive)
CC(=O)[C@H](C(c1ccccc1)N1CCOCC1)N1CCOCC1 (stereo partly drawn) | -10.7% (inactive)
COc1cc(OC)c(NC(=O)N2CC3CCCN3c3ccccc32)cc1Cl (stereo not drawn) | -4.34% (inactive)
COc1ccc(Cl)cc1-n1c(CCC(=O)O)ccc1-c1ccc(C)cc1 | 4.72% (inactive)

Structure (SMILES) | activity change, positive = activation
O=C(CSc1nc(=O)n(Cc2cccnc2)c2c1CCC2)Nc1ccc(F)cc1F | 19.5% (inactive)
COc1ccccc1Nc1cc(C(=O)NCCCN(C)C2CCCCC2)c2ccccc2n1 | 21% (inactive)
CC(=O)c1c(C)n(S(=O)(=O)c2ccc(Cl)cc2)c2ccc(NS(=O)(=O)c3ccc(Cl)cc3)cc12 | -15.8% (inactive)
Cc1ccc(OCC(=O)Nc2ccc(Cl)c(-c3nc4ccccc4[nH]3)c2)cc1C | -9.61% (inactive)
Cc1ccccc1CNC(=O)CCc1cn(Cc2ccccc2C)c2ccccc12 | -11.9% (inactive)
COc1cccc(-c2nnc3n(CCc4ccccc4)c(=O)c4ccccc4n23)c1O | -1.81% (inactive)
Cn1nnnc1SCCCNCc1cccc(OCc2ccc(Cl)cc2)c1 | -17.5% (inactive)
Cc1ccccc1NC(=O)Cn1c(=O)n(CCCCC(=O)NCc2ccccc2Cl)c(=O)c2ccccc21 | -1.68% (inactive)
Cc1cccc(NC(=O)c2cc(S(=O)(=O)N3CCC4(CC3)OCCO4)ccc2F)c1 | -21% (inactive)
COc1ccc(N2CCN(S(=O)(=O)c3ccc(-c4coc(C)n4)cc3)CC2)cc1 | -7.96% (inactive)
Cc1ccc(F)cc1NC(=O)CCSc1nc(-c2ccco2)cc(C(F)(F)F)n1 | 5.17% (inactive)
C#CC(C)(CC)NC(=O)Cn1nnc(-c2ccc(OCc3c(F)cccc3Cl)cc2)n1 (stereo not drawn) | -21% (inactive)
Cc1c(NC(=O)C(C)(C)C)cccc1-c1nc2ccccc2s1 | -11.3% (inactive)
CCN(CCCNC(=O)c1cc2c(=O)n(CC)c3ccccc3c2s1)Cc1ccccc1 | -11.1% (inactive)
CCC(=O)N1CCc2cc(S(=O)(=O)NC(C(=O)Nc3ccc(C(C)=O)cc3)C(C)C)ccc21 (stereo not drawn) | -8.36% (inactive)
C[C@@]12CCC(=O)C=C1CC[C@H]1C2[C@@H](O)C[C@]2(C)[C@@H]1CC[C@@]2(O)C(=O)COC(=O)C1CCCC1 (stereo partly drawn) | -4.6% (inactive)
Cc1cc2c(cc1C)C(c1cccc(OC(C)C)c1)CC(=O)N2 (stereo not drawn) | -14.4% (inactive)
CCCCN(C)c1nnc(NC(=O)Nc2ccc(Br)c(C)c2)s1 | -3.91% (inactive)
COc1ccc(CNC(=O)CSCc2nc(-c3ccccc3F)oc2C)cc1 | -11% (inactive)
CC(=O)Nc1ccc(S(=O)(=O)NCC2CCC(C(=O)NCCc3ccccc3)CC2)cc1 (stereo not drawn) | -11% (inactive)
COc1ccc(Cl)cc1S(=O)(=O)N1CCC(c2ccncc2)CC1 | -15.5% (inactive)
CCCOc1ccc(NC(=O)CC2C(=O)N(c3ccccc3)C(=O)N2Cc2ccco2)cc1 (stereo not drawn) | 14.7% (inactive)
COc1ccc(NC(=O)C(=O)NCc2ccco2)cc1 | -6.52% (inactive)
CC(C)S(=O)(=O)c1oc(-c2ccc(F)cc2)nc1S(=O)(=O)c1ccc(F)cc1 | -38.1% (inactive)

Reference: PubChem BioAssay AID1948 (National Center for Advancing Translational Sciences (NCATS), 2009)
